# Test results as given in PubChem BioAssay (NCATS).
# Values without a mark were called inactive. Records with an inconclusive call do not appear. Entries that show only a call come without a potency. Activity calls are given as the source filed them. Unless noted, calls follow the shape of the dose curve; as a rule, active = well fitted curve in the direction sought with a large enough effect; inconclusive = small, poorly fitted or top-dose-only effect, or another doubt; inactive = no such curve, though single readings can be large; an effect the other way counts as inactive or inconclusive.
# Key:
# [1] = molecular target: Lysosomal acid glucosylceramidase (Homo sapiens) (UniProt P04062); test: Glucocerebrosidase-p2 (AID 348; in the data active = potency below about 10 µM; also: potency is read from the fitted curve at half-maximal effect); conditions: purified GBA, blue fluorogenic substrate, 40 min
# How it was run: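 Compounds titrated from 0.6 nM upwards against 0.2 nM enzyme in pH 5.9 citric acid/KH2PO4, taurocholate, tween-20; blue fluorogenic substrate 80 uM, 40 min room temperature, stopped and read Ex 365/Em 440 for AC50.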
# [2] = AP1 Signaling Pathway (AID 357; active = well fitted curve in either direction with a large enough effect, not every such curve was filed as active;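 also: ME-180 reporter cells stimulated with EGF at its EC50 level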); conditions: ME-180 AP-1-bla reporter, EGF-induced, beta-lactamase ratio, 5 h; at 7.69 µM (top of the series) unless noted
# How it was run: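 A ratiometric CCF4 readout (405 nm excitation; 460 and 530 nm emission) quantified AP-1-driven beta-lactamase in ME-180 cells after 5 h with compound and EC50 EGF; AC50 values were derived for activators and inhibitors.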
# [3] = molecular target: Cytochrome P450 1A2 (Homo sapiens) (UniProt P05177); test: p450-cyp1a2 (AID 410; calls by dose curve); conditions: recombinant CYP1A2, luciferin-ME demethylation, luminescence; series mostly up to 11.4 µM
# How it was run: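 Luminescent readout of luciferin formed from Luciferin-ME by human CYP1A2; data normalized against complete inhibition by 57 uM furafylline. Enzyme 20nM, substrate 100uM at Km, 100mM KPO4 buffer, 60 min reaction at room temperature.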
# [4] = NFAT Signaling Pathway (AID 444; active = well fitted curve in either direction with a large enough effect, not every such curve was filed as active;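 also: carbachol stimulus at about its EC50 of 1 µM final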); conditions: Jurkat NFAT-bla M1, carbachol, beta-lactamase ratio, 5 h; at 7.69 µM (top of the series) unless noted
# How it was run: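 Jurkat cells carrying an NFAT-driven β-lactamase reporter and co-transfected muscarinic M1 receptor were treated with compound plus carbachol (1 uM final, an EC50 level) for 5 h at 37 °C. CCF4 loading followed for 1 h at RT; 460/530 nm ratio gave %activity.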
# [5] = Stat Signaling Pathway (AID 446; active = well fitted curve in either direction with a large enough effect, not every such curve was filed as active;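 also: ME-180 cervical cancer cells given 40 pM IL-6 alongside compound; SIE-controlled beta-lactamase reporter measured as 460/530 nm FRET emission ratio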); conditions: ME-180 SIE beta-lactamase reporter, IL-6 stimulated, 5 h; at 7.69 µM (top of the series) unless noted
# How it was run: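 ME-180 cells carrying a SIE-driven beta-lactamase reporter are stimulated with 40 pM IL-6 for 5 h at 37C in the presence of compound. The 460/530 nm FRET substrate ratio is read after 2.5 h at RT. Data are normalised to 300 pM IL-6 and to 125 nM JAK inhibitor controls.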
# [6] = molecular target: Glucocorticoid receptor (Homo sapiens) (UniProt P04150); test: GR-GFP Redistribution (AID 450;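 active = compounds whose dose series gives a full or clear partial fitted curve of increased nuclear translocation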; also: potency is read from the fitted curve at half-maximal effect); conditions: U2OS GR-GFP nuclear translocation, laser cytometry, 2 h
# [7] = molecular target: Glucocorticoid receptor (Homo sapiens) (UniProt P04150); test: GR-EFC Redistribution (AID 451; calls by dose curve; also: potency is read from the fitted curve at half-maximal effect); conditions: CHO-K1 GR-EFC translocation, beta-gal luminescence, 2 h
# How it was run: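 CHO-K1 cells stably expressing nuclear-localized β-gal enzyme acceptor and GR fused C-terminally to the enzyme donor fragment; ligand-driven nuclear translocation restores β-gal by complementation. Compounds titrated up to 46 uM final, 2 h at 37 °C; luminescence read.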
# [8] = molecular target: Mitogen-activated protein kinase 10 (Mus musculus) (UniProt Q61831); test: JNK3 AlphaScreen Assay (AID 530; active = well fitted curve in either direction with a large enough effect, not every such curve was filed as active;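 also: kinase came from lysate of stimulated human HepG2 cells; signal reports phosphorylation of biotinylated GST-cJun 1-79 at Ser73 with 10 µM ATP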); conditions: JNK3 lysate, c-Jun phosphorylation; series mostly up to 57.1 µM
# How it was run: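 Inhibitors reduce antibody binding to phosphorylated biotin-cJun, lowering AlphaScreen luminescence. Lysates from HepG2 cells pre-activated by IL-1beta plus TNF-alpha supplied JNK3; compounds were titrated.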
# [9] = molecular target: 3',5'-cyclic-AMP phosphodiesterase 4B (Homo sapiens) (UniProt Q07343); test: qHTS Assay for Inhibitors of PDE-IV (AID 607; active = well fitted activation curve with a large enough effect in the main read-out, with a control signal flat, not every such curve was filed as active); conditions: HEK293 ACTOne CNG channel cells, membrane potential fluorescence; series mostly up to 22.9 µM
# How it was run: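 HEK293 ACTOne cells with CNG channel (1000/well), endogenous PDE4; membrane potential dye, compounds up to 22.9 uM final. Fluorescence Ex 535/Em 590; RO 20-1724 (100 uM final) as reference.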
# [10] = molecular target: Cytochrome P450 2C19 (Homo sapiens) (UniProt P33261); test: qHTS Assay for Inhibitors and Substrates of Cytochrome P450 2C19 (AID 899); conditions: recombinant CYP2C19, luciferin-H EGE luminescence; series mostly up to 11.4 µM; also: nearly all actives have a fitted effect of over 60% in size
# How it was run: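 In 50mM KPO4, the reaction held 5nM enzyme and KM-level (10uM) Luciferin-H EGE; it ran 60 min at 37C after NADPH regeneration and a 10 min compound preincubation. Luminescence values were scaled to 57uM ketoconazole as complete inhibition.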
# [11] = molecular target: ATP-dependent 6-phosphofructokinase (Trypanosoma brucei brucei) (UniProt O15648); test: qHTS Assay to Find Inhibitors of T. brucei phosphofructokinase: hit validation (AID 492961);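 also: luminescence reports ADP formed as PFK phosphorylates fructose-6-phosphate with ATP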; conditions: T. brucei PFK, ADP-Glo luminescence; series mostly up to 51.4 µM
# How it was run: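 Reaction: 0.1 M triethanolamine pH 8.0, 5 mM MgCl2, F6P 0.5 mM, ATP 0.1 mM, PFK 1.25 nM, 45 min RT. Read-out: ADP-Glo luminescence. Analysis: concentration-response fits, classed by r2 and efficacy.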
# [12] = molecular target: Ubiquitin carboxyl-terminal hydrolase 1 (Homo sapiens) (UniProt O94782); test: Inhibitors of USP1/UAF1: Pilot qHTS (AID 504865); conditions: purified USP1/UAF1, Ub-rhodamine cleavage fluorescence; series mostly up to 114 µM;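 also: rhodamine fluorescence freed from ubiquitin-rhodamine substrate followed over time; top concentration of the series differs between compounds; nearly all actives have a fitted effect of over 35% in size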
# How it was run: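 Deubiquitinase activity followed as kinetic rhodamine fluorescence release from 150 nM Ub-Rho. 1 nM USP1/UAF1 with compound, after 15 min room-temperature preincubation, in HEPES pH 7.8 buffer containing TCEP, EDTA, BSA and Tween-20.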
# [13] = molecular target: Luciferin 4-monooxygenase (Photinus pyralis) (UniProt P08659); test: Biochemical firefly luciferase enzyme assay for NPC (AID 624030);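 also: purified P. pyralis luciferase at 10 nM with luciferin and ATP substrate; nearly all actives have a fitted effect of over 70% in size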; conditions: purified P. pyralis luciferase, luminescence, 5 min; series mostly up to 58.6 µM
# How it was run: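 Counter-screen for direct inhibition of the luciferase enzyme by approved-drug library compounds, run at 10 nM enzyme in 50 mM Tris acetate (final). Luminescence was read within 5 min of enzyme-buffer addition and normalized to PTC124 versus DMSO (0%).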
# [14] = S16 Schwann cell viability assay (CellTiter-Glo assay) (AID 624031); conditions: S16 rat Schwann cells viability, 24 h; series mostly up to 57.5 µM;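 also: cellular ATP luminescence as a viability measure; nearly all actives have a fitted effect of over 70% in size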
# How it was run: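 Untransfected S16 rat Schwann cells; compound 24 h, 37 °C/5% CO2; CellTiter-Glo ATP luminescence. % activity vs no-cell wells and DMSO controls (0%); concentration-effect curves classed by r2, response magnitude, activity.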
# [15] = S16 Schwann cell PMP22 intronic element firefly luciferase assay (AID 624032); conditions: S16 rat Schwann cells, PMP22 element FLuc, 24 h; series mostly up to 57.5 µM; also: nearly all actives have a fitted effect of over 30% in size
# How it was run: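 Rat S16 Schwann cells stably carrying a PMP22 intronic element-driven Fluc reporter were seeded overnight, then exposed to compounds for 24 h at 37 °C. Luminescence was normalized to PTC124 (positive control) and DMSO (0% activity).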
# [16] = S16 Schwann cell PMP22 intronic element beta-lactamase assay (AID 624044; calls by dose curve; also: nearly all actives have a fitted effect of over 15% in size); conditions: S16 rat Schwann cells, PMP22 element beta-lactamase FRET, 24 h; series mostly up to 38.3 µM
# How it was run: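 Rat S16 Schwann cells with beta-Lac driven by a PMP22 intronic element, compound-treated 24 h at 37 °C. LiveBLAzer FRET B/G read: 460 nm normalized to potassium clavulanate vs DMSO; 535 nm FRET as viability; concentration-effect curves classified.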
# [17] = qHTS profiling for inhibitors of Plasmodium falciparum proliferation (AID 504749); also: nearly all actives have a fitted effect of over 60% in size; conditions: P. falciparum in erythrocytes, SYBR Green DNA, 72 h, at 28.7 µM (top of the series)
# How it was run: (§1)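 Parasite proliferation within erythrocytes, 72 h exposure. Endpoint: SYBR Green I fluorescence after overnight lysis at room temperature. Controls: 0.29 uM artemisinin, DMSO.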
# [18] = test system: 3D7; test: as above; conditions: P. falciparum in erythrocytes, SYBR Green DNA, 72 h; series mostly up to 28.7 µM
# How it was run: as §1
# [19] = test system: 7G8; test: as above; conditions: P. falciparum in erythrocytes, SYBR Green DNA, 72 h; series mostly up to 28.7 µM
# How it was run: as §1
# [20] = test system: AA1029; test: as above; conditions: P. falciparum in erythrocytes, SYBR Green DNA, 72 h; series mostly up to 28.7 µM
# How it was run: as §1
# [21] = test system: AS120; test: as above; conditions: P. falciparum in erythrocytes, SYBR Green DNA, 72 h; series mostly up to 28.7 µM
# How it was run: as §1
# [22] = test system: ATS189; test: as above; conditions: P. falciparum in erythrocytes, SYBR Green DNA, 72 h; series mostly up to 28.7 µM
# How it was run: as §1
# [23] = test system: ATS95; test: as above; conditions: P. falciparum in erythrocytes, SYBR Green DNA, 72 h; series mostly up to 28.7 µM
# How it was run: as §1
# [24] = test system: C2A; test: as above; conditions: P. falciparum in erythrocytes, SYBR Green DNA, 72 h; series mostly up to 28.7 µM
# How it was run: as §1
# [25] = test system: CP185; test: as above; conditions: P. falciparum in erythrocytes, SYBR Green DNA, 72 h; series mostly up to 28.7 µM
# How it was run: as §1
# [26] = test system: CP191; test: as above; conditions: P. falciparum in erythrocytes, SYBR Green DNA, 72 h; series mostly up to 28.7 µM
# How it was run: as §1
# [27] = test system: CP192; test: as above; conditions: P. falciparum in erythrocytes, SYBR Green DNA, 72 h; series mostly up to 28.7 µM
# How it was run: as §1
# [28] = test system: CP194; test: as above; conditions: P. falciparum in erythrocytes, SYBR Green DNA, 72 h; series mostly up to 28.7 µM
# How it was run: as §1
# [29] = test system: CP201; test: as above; conditions: P. falciparum in erythrocytes, SYBR Green DNA, 72 h; series mostly up to 28.7 µM
# How it was run: as §1
# [30] = test system: CP203; test: as above; conditions: P. falciparum in erythrocytes, SYBR Green DNA, 72 h; series mostly up to 28.7 µM
# How it was run: as §1
# [31] = test system: CP211; test: as above; conditions: P. falciparum in erythrocytes, SYBR Green DNA, 72 h; series mostly up to 28.7 µM
# How it was run: as §1
# [32] = test system: CP215; test: as above; conditions: P. falciparum in erythrocytes, SYBR Green DNA, 72 h; series mostly up to 28.7 µM
# How it was run: as §1
# [33] = test system: CP217; test: as above; conditions: P. falciparum in erythrocytes, SYBR Green DNA, 72 h; series mostly up to 28.7 µM
# How it was run: as §1
# [34] = test system: CP237; test: as above; conditions: P. falciparum in erythrocytes, SYBR Green DNA, 72 h; series mostly up to 28.7 µM
# How it was run: as §1
# [35] = test system: CP238; test: as above; conditions: P. falciparum in erythrocytes, SYBR Green DNA, 72 h; series mostly up to 28.7 µM
# How it was run: as §1
# [36] = test system: CP247; test: as above; conditions: P. falciparum in erythrocytes, SYBR Green DNA, 72 h; series mostly up to 28.7 µM
# How it was run: as §1
# [37] = test system: CP250; test: as above; conditions: P. falciparum in erythrocytes, SYBR Green DNA, 72 h; series mostly up to 28.7 µM
# How it was run: as §1
# Sequence of Glucocorticoid receptor (Homo sapiens) (P04150 whole entry, looked up, the tested form may be a part): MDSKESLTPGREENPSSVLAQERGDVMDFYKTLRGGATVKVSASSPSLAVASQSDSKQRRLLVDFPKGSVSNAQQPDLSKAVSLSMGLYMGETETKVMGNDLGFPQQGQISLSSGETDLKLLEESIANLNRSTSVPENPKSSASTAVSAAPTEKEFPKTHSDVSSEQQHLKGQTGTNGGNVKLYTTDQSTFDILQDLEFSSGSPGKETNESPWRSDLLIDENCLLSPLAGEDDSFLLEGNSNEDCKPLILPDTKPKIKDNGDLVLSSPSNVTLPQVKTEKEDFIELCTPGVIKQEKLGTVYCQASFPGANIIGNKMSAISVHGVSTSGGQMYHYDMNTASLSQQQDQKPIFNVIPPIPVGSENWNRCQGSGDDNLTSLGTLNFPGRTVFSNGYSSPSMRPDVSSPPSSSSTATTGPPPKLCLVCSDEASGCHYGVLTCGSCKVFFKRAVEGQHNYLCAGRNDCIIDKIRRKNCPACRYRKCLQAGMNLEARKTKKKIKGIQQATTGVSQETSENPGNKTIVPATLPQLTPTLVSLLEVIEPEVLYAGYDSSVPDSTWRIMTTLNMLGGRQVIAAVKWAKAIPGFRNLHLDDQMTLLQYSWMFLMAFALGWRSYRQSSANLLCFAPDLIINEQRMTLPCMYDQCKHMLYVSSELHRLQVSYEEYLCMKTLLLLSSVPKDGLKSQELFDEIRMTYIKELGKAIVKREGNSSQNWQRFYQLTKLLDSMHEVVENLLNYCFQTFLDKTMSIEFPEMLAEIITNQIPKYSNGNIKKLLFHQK
# Sequence of Luciferin 4-monooxygenase (Photinus pyralis) (P08659 whole entry, looked up): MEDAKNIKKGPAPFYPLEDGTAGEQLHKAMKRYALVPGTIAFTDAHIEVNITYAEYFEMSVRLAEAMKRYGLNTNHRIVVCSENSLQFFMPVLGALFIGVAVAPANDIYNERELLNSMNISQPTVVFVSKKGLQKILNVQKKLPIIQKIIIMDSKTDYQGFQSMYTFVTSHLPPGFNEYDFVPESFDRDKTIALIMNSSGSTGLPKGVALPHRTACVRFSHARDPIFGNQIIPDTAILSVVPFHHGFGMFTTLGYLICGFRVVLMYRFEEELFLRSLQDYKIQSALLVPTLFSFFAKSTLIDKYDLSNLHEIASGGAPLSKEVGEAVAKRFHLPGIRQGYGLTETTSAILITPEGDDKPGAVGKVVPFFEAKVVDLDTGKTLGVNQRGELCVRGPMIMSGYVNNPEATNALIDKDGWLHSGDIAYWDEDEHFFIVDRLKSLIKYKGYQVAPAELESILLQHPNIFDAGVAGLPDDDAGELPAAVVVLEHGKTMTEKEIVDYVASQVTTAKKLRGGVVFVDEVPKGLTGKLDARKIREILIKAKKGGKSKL
# Sequence of 3',5'-cyclic-AMP phosphodiesterase 4B (Homo sapiens) (Q07343 whole entry, looked up): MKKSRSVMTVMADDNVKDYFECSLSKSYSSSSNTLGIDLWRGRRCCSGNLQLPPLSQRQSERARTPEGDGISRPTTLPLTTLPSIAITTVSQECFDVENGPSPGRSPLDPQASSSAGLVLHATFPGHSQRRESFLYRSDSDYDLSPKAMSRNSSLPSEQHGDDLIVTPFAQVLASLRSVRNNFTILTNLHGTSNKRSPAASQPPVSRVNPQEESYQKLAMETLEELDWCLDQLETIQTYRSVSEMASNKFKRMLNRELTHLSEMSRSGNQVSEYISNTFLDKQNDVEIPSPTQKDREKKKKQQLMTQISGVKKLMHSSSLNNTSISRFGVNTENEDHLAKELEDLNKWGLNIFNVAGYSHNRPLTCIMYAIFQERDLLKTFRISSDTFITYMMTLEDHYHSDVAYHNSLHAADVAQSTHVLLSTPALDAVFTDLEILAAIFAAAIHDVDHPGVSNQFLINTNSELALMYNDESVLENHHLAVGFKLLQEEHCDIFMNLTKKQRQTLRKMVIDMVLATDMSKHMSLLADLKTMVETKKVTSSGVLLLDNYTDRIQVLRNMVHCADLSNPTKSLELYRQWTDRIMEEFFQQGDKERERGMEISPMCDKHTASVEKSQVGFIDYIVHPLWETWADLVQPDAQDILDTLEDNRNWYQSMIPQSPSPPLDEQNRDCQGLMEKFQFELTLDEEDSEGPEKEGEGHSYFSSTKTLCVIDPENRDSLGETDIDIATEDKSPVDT
# Sequence of ATP-dependent 6-phosphofructokinase (Trypanosoma brucei brucei) (O15648 whole entry, looked up): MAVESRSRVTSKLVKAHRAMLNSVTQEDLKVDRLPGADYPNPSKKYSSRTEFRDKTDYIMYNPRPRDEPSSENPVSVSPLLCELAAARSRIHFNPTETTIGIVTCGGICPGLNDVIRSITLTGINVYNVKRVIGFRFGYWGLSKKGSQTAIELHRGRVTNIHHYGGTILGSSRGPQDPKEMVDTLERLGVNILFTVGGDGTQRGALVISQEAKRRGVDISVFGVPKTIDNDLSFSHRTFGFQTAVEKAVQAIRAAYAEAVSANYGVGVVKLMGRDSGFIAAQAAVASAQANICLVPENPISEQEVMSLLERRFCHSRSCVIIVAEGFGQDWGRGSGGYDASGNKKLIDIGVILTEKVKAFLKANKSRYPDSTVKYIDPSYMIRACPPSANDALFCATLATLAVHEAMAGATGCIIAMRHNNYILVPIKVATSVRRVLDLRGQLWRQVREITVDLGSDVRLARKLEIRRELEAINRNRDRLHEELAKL
# Sequence of Cytochrome P450 1A2 (Homo sapiens) (P05177 whole entry, looked up): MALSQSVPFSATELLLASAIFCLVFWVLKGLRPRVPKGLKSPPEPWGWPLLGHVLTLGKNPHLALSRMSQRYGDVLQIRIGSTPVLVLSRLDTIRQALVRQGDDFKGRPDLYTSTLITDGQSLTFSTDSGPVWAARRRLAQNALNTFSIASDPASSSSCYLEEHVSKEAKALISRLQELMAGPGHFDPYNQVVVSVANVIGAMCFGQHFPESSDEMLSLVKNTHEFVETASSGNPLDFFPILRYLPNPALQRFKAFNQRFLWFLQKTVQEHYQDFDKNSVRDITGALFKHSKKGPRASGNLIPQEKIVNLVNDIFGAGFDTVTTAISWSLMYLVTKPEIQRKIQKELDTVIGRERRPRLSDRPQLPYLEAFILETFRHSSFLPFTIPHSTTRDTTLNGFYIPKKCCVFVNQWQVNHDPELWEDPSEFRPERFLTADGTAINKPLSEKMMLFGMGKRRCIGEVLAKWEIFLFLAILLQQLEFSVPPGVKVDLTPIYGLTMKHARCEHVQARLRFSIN
# Sequence of Cytochrome P450 2C19 (Homo sapiens) (P33261 whole entry, looked up): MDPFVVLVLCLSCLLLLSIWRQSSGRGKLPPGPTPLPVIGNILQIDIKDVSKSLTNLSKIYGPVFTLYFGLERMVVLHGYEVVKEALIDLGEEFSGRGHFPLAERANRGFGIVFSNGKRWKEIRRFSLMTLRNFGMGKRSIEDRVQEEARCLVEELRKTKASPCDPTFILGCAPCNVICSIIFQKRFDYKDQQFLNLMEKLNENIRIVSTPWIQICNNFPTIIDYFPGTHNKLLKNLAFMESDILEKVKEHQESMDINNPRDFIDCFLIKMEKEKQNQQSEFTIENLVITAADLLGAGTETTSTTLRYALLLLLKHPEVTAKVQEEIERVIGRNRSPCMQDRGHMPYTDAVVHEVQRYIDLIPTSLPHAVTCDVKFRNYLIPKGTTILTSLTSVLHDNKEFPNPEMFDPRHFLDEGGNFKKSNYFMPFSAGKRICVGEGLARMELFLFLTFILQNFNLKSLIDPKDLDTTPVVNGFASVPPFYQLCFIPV
# Sequence of Ubiquitin carboxyl-terminal hydrolase 1 (Homo sapiens) (O94782 whole entry, looked up): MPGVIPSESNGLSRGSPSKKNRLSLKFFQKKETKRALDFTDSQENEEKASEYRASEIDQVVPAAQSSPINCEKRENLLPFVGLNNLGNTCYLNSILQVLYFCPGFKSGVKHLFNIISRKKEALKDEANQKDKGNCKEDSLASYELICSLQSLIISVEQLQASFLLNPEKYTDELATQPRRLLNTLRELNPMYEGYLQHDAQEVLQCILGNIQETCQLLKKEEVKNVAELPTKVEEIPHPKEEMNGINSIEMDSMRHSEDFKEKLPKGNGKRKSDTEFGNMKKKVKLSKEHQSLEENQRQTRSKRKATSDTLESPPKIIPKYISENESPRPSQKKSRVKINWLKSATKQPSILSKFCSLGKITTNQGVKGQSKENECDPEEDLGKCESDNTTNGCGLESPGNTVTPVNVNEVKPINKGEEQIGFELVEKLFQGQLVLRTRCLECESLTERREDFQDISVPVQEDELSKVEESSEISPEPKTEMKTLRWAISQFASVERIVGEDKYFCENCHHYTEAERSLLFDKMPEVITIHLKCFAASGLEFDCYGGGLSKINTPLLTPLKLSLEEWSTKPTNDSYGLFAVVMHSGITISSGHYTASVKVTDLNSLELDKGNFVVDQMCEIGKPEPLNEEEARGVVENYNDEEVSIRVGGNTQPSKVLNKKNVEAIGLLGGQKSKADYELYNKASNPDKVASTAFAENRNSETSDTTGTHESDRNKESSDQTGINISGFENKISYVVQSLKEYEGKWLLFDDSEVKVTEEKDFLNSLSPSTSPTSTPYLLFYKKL
# Sequence of Lysosomal acid glucosylceramidase (Homo sapiens) (P04062 whole entry, looked up): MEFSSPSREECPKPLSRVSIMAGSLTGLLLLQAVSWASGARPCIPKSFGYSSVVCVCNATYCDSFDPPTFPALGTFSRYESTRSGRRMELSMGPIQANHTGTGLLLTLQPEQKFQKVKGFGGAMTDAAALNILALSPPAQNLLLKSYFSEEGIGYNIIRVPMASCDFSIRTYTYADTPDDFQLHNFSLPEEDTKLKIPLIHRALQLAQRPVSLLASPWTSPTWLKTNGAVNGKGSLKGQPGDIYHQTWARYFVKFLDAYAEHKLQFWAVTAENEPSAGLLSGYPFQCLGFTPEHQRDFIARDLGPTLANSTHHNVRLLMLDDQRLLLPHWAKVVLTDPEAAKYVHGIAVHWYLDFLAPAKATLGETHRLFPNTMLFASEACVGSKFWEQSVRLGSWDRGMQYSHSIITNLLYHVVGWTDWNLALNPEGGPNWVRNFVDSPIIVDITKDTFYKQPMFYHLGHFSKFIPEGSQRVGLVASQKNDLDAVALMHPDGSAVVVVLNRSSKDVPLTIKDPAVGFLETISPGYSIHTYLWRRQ
compound,measurement,setting,value
C[N+]1([O-])[C@H]2CC[C@H]1CC(OC(=O)[C@@H](CO)c1ccccc1)C2 (stereo partly drawn),Potency,[1],> 11.4 µM
same,"activity change, negative = inhibition",[2],-0.292%
same,"activity change, negative = inhibition",[3],0.8% [at 2.29 µM]
same,"activity change, negative = inhibition",[4],-79.7% (active)
same,"activity, negative = inhibition",[5],-0.881%
same,Potency,[6],> 46 µM
same,Potency,[7],> 9.22 µM
same,"activity change, negative = inhibition",[8],1.19% [at 11.4 µM]
same,outcome,[9],inactive
same,Potency,[10],inactive
same,outcome,[11],inactive
same,Potency,[12],inactive
same,outcome,[13],inactive
same,outcome,[14],inactive
same,outcome,[15],inactive
same,outcome,[16],inactive
same,"activity, negative = inhibition",[17]; parasite line A,6.57%
same,"activity, negative = inhibition",[17]; parasite line B,-2.12%
same,Potency,[18],inactive
same,Potency,[19],inactive
same,Potency,[20],inactive
same,Potency,[21],inactive
same,Potency,[22],inactive
same,Potency,[23],inactive
same,Potency,[24],inactive
same,Potency,[25],inactive
same,Potency,[26],inactive
same,Potency,[27],inactive
same,Potency,[28],inactive
same,Potency,[29],inactive
same,Potency,[30],inactive
same,Potency,[31],inactive
same,Potency,[32],inactive
same,Potency,[33],inactive
same,Potency,[34],inactive
same,Potency,[35],inactive
same,Potency,[36],inactive
same,Potency,[37],inactive
